Experimental data as given in PubChem BioAssay (Tox21).
Inconclusive results are not listed. The source made the active and inactive calls. Unless noted, the call rests on the fitted dose curve; in most records, active means well fitted curve in the direction sought with a large enough effect in the repeat runs; inconclusive means weak or mixed curves; inactive means no such curve, though single readings can be large; an effect the other way counts as inactive or inconclusive.

What was measured:
[1] = qHTS assay to identify small molecule agonists of the vitamin D receptor (VDR) signaling pathway - cell viability counter screen (AID 743224); details: VDR-bla HEK293T viability, CellTiter-Glo luminescence, 16 h; series mostly up to 62.6 µM; further: nearly all actives have a fitted effect of over 50% in size
Outline: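 VDR-bla cells were preincubated 4 h at 37C/5% CO2, then exposed to compounds for 16 h. After the 2 h room-temperature bla FRET read, CellTiter-Glo was added to the same wells and luminescence read after 30 min.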

[2] = qHTS assay to identify small molecule antagonists of the vitamin D receptor (VDR) signaling pathway - cell viability counter screen (AID 743225); details: VDR-bla HEK293T viability, CellTiter-Glo luminescence, 16 h; series mostly up to 61 µM; further: nearly all actives have a fitted effect of over 50% in size
Outline: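 HEK293T VDR-bla; cpd + 1a,25-(OH)2D3 3 nM final, 16 h 37C/5% CO2; B/G FRET substrate 2 h RT; then CellTiter-Glo 30 min RT, luminescence.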

[3] = qHTS assay to identify small molecule agonists of the NFkB signaling pathway - cell viability counter screen (AID 1159515; calls by dose curve; further: nearly all actives have a fitted effect of over 55% in size); details: NFkB-bla ME-180 viability, CellTiter-Glo luminescence, 5 h; series mostly up to 61 µM
Outline: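 NFkB-bla ME-180 cells, 2,000/well, were plated overnight at 37 C, 5% CO2, then exposed to compounds in DMSO for 5 hr. After the bla FRET read, CellTiter-Glo was added to the same wells; luminescence was read after 30 min at room temperature.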

[4] = qHTS assay to identify small molecule agonists of the endoplasmic reticulum stress response signaling pathway - cell viability counter screen (AID 1159517; calls by dose curve; further: nearly all actives have a fitted effect of over 50% in size); details: ESRE-bla HeLa viability, CellTiter-Glo luminescence, 5 h; series mostly up to 61 µM
Outline: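 Luminescence readout: CellTiter-Glo, 30 min RT, same wells as the ESRE-bla reporter read. HeLa ESRE-bla, 1,500 cells/well, o/n 37 C; cpd 5 hr 37 C/5% CO2.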

[5] = qHTS assay to identify small molecule antagonists of the retinoid-related orphan receptor gamma (ROR-gamma) signaling pathway - cell viability counter screen (AID 1159520); details: Tet-on RORgamma CHO cells viability, ATP luminescence, 16 h; series mostly up to 92.4 µM; further: nearly all actives have a fitted effect of over 50% in size
Outline: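 Tet-on ROR gamma CHO cells (1,000/well) were plated 4 hr, given compounds in DMSO for 2 hr at 37 C, then induced with 1 uM final doxycycline for 16 hr. Viability was read as ATP by CellTiter-Glo luminescence after 30 min.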

[6] = biological target: Nuclear receptor ROR-gamma (Homo sapiens) (UniProt P51449); test: qHTS assay to identify small molecule antagonists of the retinoid-related orphan receptor gamma (ROR-gamma) signaling pathway (AID 1159521); details: Tet-on RORgamma CHO cells, RORE-luciferase, 16 h; series mostly up to 92.4 µM
Outline: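 Cells were plated, rested 4 h at 37 C, exposed to compounds for 2 h, then given 1 uM final doxycycline hyclate to induce RORγ expression. After 16 h, ONE-Glo luminescence from the ROR response element reporter was measured.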

[7] = qHTS assay to identify small molecule agonists of the AP-1 signaling pathway - cell viability counter screen (AID 1159525; calls by dose curve; further: nearly all actives have a fitted effect of over 55% in size); details: ME-180 AP-1-bla cells viability, ATP luminescence, 5 h; series mostly up to 76.8 µM
Outline: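 ME-180 AP-1-bla, 2500 cells/well, Opti-MEM + 0.5% dialyzed FBS; overnight 37 °C; cpd 15-pt titration, 5 h 37 °C; CellTiter-Glo 30 min RT; luminescence read; normalised to TOAB and DMSO controls.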

[8] = qHTS assay to identify small molecule agonists of the AP-1 signaling pathway (AID 1159526; calls by dose curve); details: ME-180 (cervical carcinoma) AP-1-bla reporter, beta-lactamase FRET ratio, 5 h; series mostly up to 76.8 µM
[9] = biological target: Retinoic acid receptor RXR-alpha (Homo sapiens) (UniProt P19793); test: qHTS assay to identify small molecule agonists of the RXR signaling pathway (AID 1159527; calls by dose curve; further: nearly all actives have a fitted effect of over 35% in size); details: HEK293T RXRa-UAS-bla, beta-lactamase ratio, 16 h; series mostly up to 76.8 µM
Chain of Retinoic acid receptor RXR-alpha (Homo sapiens) (P19793 whole entry, looked up): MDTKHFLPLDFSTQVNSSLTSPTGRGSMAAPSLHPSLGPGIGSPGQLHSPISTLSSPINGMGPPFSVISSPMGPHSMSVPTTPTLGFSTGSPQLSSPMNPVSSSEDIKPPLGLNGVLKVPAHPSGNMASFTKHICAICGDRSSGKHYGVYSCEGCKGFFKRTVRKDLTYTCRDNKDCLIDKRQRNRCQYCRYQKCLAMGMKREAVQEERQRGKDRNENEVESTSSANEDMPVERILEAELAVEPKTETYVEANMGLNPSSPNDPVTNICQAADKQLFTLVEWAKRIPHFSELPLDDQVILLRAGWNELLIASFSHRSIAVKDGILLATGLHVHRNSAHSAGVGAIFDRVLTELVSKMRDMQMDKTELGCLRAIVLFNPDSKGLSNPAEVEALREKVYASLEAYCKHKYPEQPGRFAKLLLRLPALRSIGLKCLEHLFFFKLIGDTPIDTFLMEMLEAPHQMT
Outline: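 Cells plated at 2,000/well, rested 5 hr at 37 C, pin-dosed with DMSO compound solutions, incubated 16 hr, then loaded with B/G FRET substrate for 2 hr at RT before dual-emission fluorescence reading.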

[10] = qHTS assay to identify small molecule agonists of the RXR signaling pathway - cell viability counter screen (AID 1159529); details: RXR-alpha-bla HEK293T viability, CellTiter-Glo, 16 h; series mostly up to 76.8 µM
Outline: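 Steps: seed RXR-alpha-UAS-bla HEK 293T cells in assay medium containing 2% charcoal-stripped FBS; incubate 5 hr; add compounds in DMSO; incubate 16 hr at 37 C; after the bla read, add CellTiter-Glo and read luminescence at 30 min.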

[11] = qHTS assay to identify small molecule antagonists of the retinoid acid receptor (RAR) signaling pathway - cell viability counter screen (AID 1159551); details: C3RL4 cells viability, ATP luminescence (CellTiter-Glo), 6 h; series mostly up to 92.4 µM; further: nearly all actives have a fitted effect of over 35% in size
Outline: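 C3RL4 cells were seeded overnight at 37 C, then treated with compounds plus 1 uM (final) retinol for 6 h at 37 C. Viability was read as ATP by CellTiter-Glo luminescence after 30 min at room temperature.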

[12] = qHTS assay to identify small molecule agonists of the retinoic acid receptor (RAR) signaling pathway (AID 1159553); details: C3RL4 RARE luciferase reporter, agonist, 6 h; series mostly up to 73.3 µM
Outline: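 C3RL4 cells carrying a RARE luciferase reporter were plated overnight at 37 C, then exposed to compounds in DMSO for 6 hr at 37 C and 5% CO2. Luminescence was read 30 min after luciferase reagent addition at room temperature.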

[13] = qHTS assay to identify small molecule antagonists of the retinoic acid receptor (RAR) signaling pathway (AID 1159552; further: nearly all actives have a fitted effect of over 50% in size); details: C3RL4 RARE luciferase reporter, retinol-stimulated, 6 h; series mostly up to 92.4 µM
Outline: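 Retinol at 1 uM final stimulated RARE-luciferase expression in C3RL4 cells exposed to test compounds for 6 hr at 37 C. Reduced luminescence, read 30 min after detection reagent, indicated pathway antagonism.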

[14] = qHTS assay to identify small molecule antagonists of the estrogen related receptor (ERR) signaling pathway - cell viability counter screen (AID 1224818); details: ERR reporter cell line viability counter screen; series mostly up to 46.1 µM;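 further: viability measured after 17.5 h of compound exposure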
Outline: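 ERR reporter cells plated 6 h at 37 C/5% CO2, then compounds in DMSO pin-transferred and incubated 17.5 h at 37 C. Viability read as CellTiter-Fluor fluorescence after 30 min at 37 C.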

[15] = qHTS assay to identify small molecule antagonists of the estrogen related receptor signaling pathway with the pleiotropic PPARgamma coactivator (PGC) cell viability counter screen (AID 1224822); details: ERR/PGC reporter cell line viability counter screen; series mostly up to 46.1 µM
Outline: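 PGC/ERR cells were seeded at 2,000 cells/well, rested 6 h at 37 C/5% CO2, then given compounds in DMSO by pin tool and incubated 17.5 h at 37 C. Viability came from CellTiter-Fluor fluorescence after 30 min.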

[16] = qHTS assay to identify small molecule agonists of the endoplasmic reticulum stress response signaling pathway (AID 1159516; active means well fitted activation curve with a large enough effect in the signal ratio in the repeat runs, not every such curve was filed as active; the % refers to the signal ratio); details: ESRE-bla HeLa, ER stress beta-lactamase reporter, 5 h; series mostly up to 61 µM
Outline: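 CellSensor ESRE-bla HeLa cells, carrying a beta-lactamase reporter driven by the ER stress response element, were plated overnight and exposed to compounds for 5 hr at 37 C. Reporter activity was read as FRET substrate fluorescence after 2 hr at room temperature.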

Measured: Potency

C[N+]1(C)CCCC(OC(=O)C(O)(c2ccccc2)c2ccccc2)C1 (centres undefined)
not listed: [13] | [14] | [15] | [16]
inactive: all other assays above

O=C(O)CNC(=O)c1ccc(CO)o1
not listed: [1] | [12] | [13] | [14] | [15] | [16]
inactive: all other assays above

CC(=O)O[C@@]12CO[C@@H]1C[C@H](O)[C@@]1(C)C(=O)[C@H](O)C3=C(C)[C@@H](OC(=O)[C@H](O)[C@@H](NC(=O)OC(C)(C)C)c4ccccc4)C[C@@](O)([C@@H](OC(=O)c4ccccc4)[C@H]21)C3(C)C
inactive: [2] | [3] | [4] | [6] | [7] | [8] | [9] | [10] | [11]

CCCCCCCCCC[N+](C)(C)[O-]
not listed: [12] | [13] | [14] | [15] | [16]
inactive: all other assays above

CCCOC(=O)CC
not listed: [5] | [12] | [13] | [14] | [15] | [16]
inactive: all other assays above

NC(=O)N[C@@H](CCC(=O)O)C(=O)O
not listed: [9] | [12] | [13] | [14] | [15] | [16]
inactive: all other assays above

CCCn1cc[n+](C)c1C
not listed: [13] | [14] | [15] | [16]
inactive: all other assays above

Cc1onc(-c2c(Cl)cccc2Cl)c1C(=O)Cl
not listed: [12] | [13] | [14] | [15] | [16]
inactive: all other assays above

O=S(=O)(O)c1cc(O)c(O)c(S(=O)(=O)O)c1
inactive: [1] | [3] | [4] | [5] | [7] | [8] | [9] | [10] | [11]

CNCCO
not listed: [12] | [13] | [14] | [15] | [16]
inactive: all other assays above

C[N+](C)(CCOc1ccccc1)Cc1cccs1
not listed: [12] | [13] | [14] | [15] | [16]
inactive: all other assays above

COC(=O)Nc1ccc(Cl)c(Cl)c1
not listed: [5] | [6] | [14] | [15] | [16]
inactive: all other assays above

CCCc1nn(C)c2c(=O)[nH]c(-c3cc(S(=O)(=O)N4CCN(C)CC4)ccc3OCC)nc12
not listed: [5] | [9] | [13] | [16]
inactive: all other assays above

O=Cc1cccc(Br)c1
not listed: [5] | [12] | [14] | [15] | [16]
inactive: all other assays above

CCCC[N+](C)(CCCC)CCCC
not listed: [9] | [12] | [13] | [14] | [15] | [16]
inactive: all other assays above

NS(=O)(=O)Cc1noc2ccccc12
not listed: [5] | [12] | [13] | [14] | [15] | [16]
inactive: all other assays above

O=[N+]([O-])c1cncn1CCN1CCOCC1
not listed: [12] | [13] | [14] | [15] | [16]
inactive: all other assays above

CC(C)=CCC/C(C)=C/C#N
not listed: [9] | [12] | [14] | [15] | [16]
inactive: all other assays above

N[C@H](C(=O)O)[C@@H](O)c1ccc(O)c(O)c1
not listed: [12] | [13] | [14] | [15] | [16]
inactive: all other assays above

O=C(O)CCCC[P+](c1ccccc1)(c1ccccc1)c1ccccc1
not listed: [13] | [14] | [15] | [16]
inactive: all other assays above

COc1cc(C)nc(-n2nc(C)cc2OC)n1
inactive: [1] | [2] | [3] | [16] | [4] | [7] | [8] | [10] | [11]
